Results as given in PubChem BioAssay (EPA / NIEHS).
Results filed as inconclusive are left out. The source made the active and inactive calls. The calls were made as follows, unless noted: active = hit-call score of the fitted dose curve at least 0.9, where 1 is the maximum; inconclusive = response in the unintended direction; inactive = score below 0.9.

Legend:
[1] = read-out: Intercellular Adhesion Molecule 1 (ICAM1), ICAM1 (gene 3383); experiment: BSK_3C_ICAM1: BioMAP Diversity Plus: 3C Assay for Intercellular Adhesion Molecule 1 (ICAM1) Biomarker Activity (AID 2283003; active = hit-call score of the fitted dose curve at least 0.9, where 1 is the maximum; inactive = score below 0.9); conditions: primary human endothelial cells (HUVEC); actives raise or lower the signal
How it was run: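 Using DMSO as baseline, bidirectional curve fitting was applied to ICAM-1 ELISA signals from HUVEC in the 3C system, measured 24 h after compound addition.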

[2] = BSK_3C_Proliferation: Cell Proliferation Assessment in the BioMAP Diversity Plus: 3C Assay (AID 2283006; active = hit-call score of the fitted dose curve at least 0.9, where 1 is the maximum; inactive = score below 0.9;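 as to AC50: potency may reflect either rise or fall in cell number versus DMSO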); conditions: primary human endothelial cells (HUVEC)
How it was run: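 Measured here: sulforhodamine B (0.1%) staining of TCA-fixed sub-confluent umbilical vein endothelial cultures 48 h post-dosing, absorbance 560 nm. DMSO served as negative control and baseline; both signal gain and loss were modelled.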

[3] = target: Peroxisome proliferator-activated receptor gamma (Homo sapiens) (UniProt P37231); experiment: ATG_PPARg_TRANS: Attagene TRANS-FACTORIAL HepG2 Assay for human Peroxisome Proliferator-activated Receptor-gamma (PPARg) (AID 2283007)
How it was run: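 Gain-of-signal endpoint relative to DMSO, derived from reporter mRNA levels quantified by RT-PCR and capillary electrophoresis. Cells were HepG2 transiently expressing a chimeric NR-Gal4 construct with GAL4-UAS reporters, exposed to chemicals for 24 h.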

[4] = target: Nuclear receptor subfamily 1 group I member 2 (Homo sapiens) (UniProt O75469); experiment: ATG_PXR_TRANS: Attagene TRANS-FACTORIAL HepG2 Assay for human Pregnane X Receptor (PXR) (AID 2283008)
How it was run: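 HepG2 transfected (FuGene 6) with GAL4-UAS reporter units + PXR-Gal4 chimera; dosed 24 h. Total RNA → oligo(dT) RT → PCR → 6-FAM primer extension → HpaI cut → CE. Gain-of-signal vs DMSO.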

[5] = target: Retinoic acid receptor RXR-alpha (Homo sapiens) (UniProt P19793); experiment: ATG_RXRa_TRANS: Attagene TRANS-FACTORIAL HepG2 Assay for human Retinoid X Receptor alpha (RXRa) (AID 2283012)
How it was run: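 Chimeric NR-GAL4 trans-activation in HepG2, 24 h treatment; reporter transcripts quantified by fluorescence on capillary electrophoresis, analysed for upward change from DMSO.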

[6] = target: human Thyroid Receptor alpha (THRa1), THRA (gene 7067) (UniProt P10827); experiment: ATG_THRa1_TRANS: Attagene TRANS-FACTORIAL HepG2 Assay for human Thyroid Receptor alpha (THRa1) (AID 2283014)
How it was run: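 HepG2 cells transiently transfected with multiplexed GAL4-UAS reporter units for exogenous chimeric THRa1-Gal4; reporter mRNA measured 24 h after dosing by RT-PCR, 6-FAM labelling, HpaI digestion and capillary electrophoresis. Gain-of-signal fitted versus DMSO baseline.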

[7] = read-out: E-selectin (Homo sapiens) (UniProt P16581); experiment: BSK_3C_Eselectin: BioMAP Diversity Plus: 3C Assay for Eselectin Biomarker Activity (AID 2283015; active = hit-call score of the fitted dose curve at least 0.9, where 1 is the maximum; inactive = score below 0.9); conditions: primary human endothelial cells (HUVEC); actives raise or lower the signal
How it was run: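 Primary human umbilical vein endothelial cells (3C system) were dosed with chemical and cell-surface E-selectin measured by ELISA 24 h later. Bidirectional curve fitting used DMSO as negative control and baseline.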

[8] = read-out: Interleukin-1 alpha (IL1a), IL1A (gene 3552); experiment: BSK_BE3C_IL1a: BioMAP Diversity Plus: BE3C Assay for Interleukin-1 alpha (IL1a) Biomarker Activity (AID 2283016; active = hit-call score of the fitted dose curve at least 0.9, where 1 is the maximum; inactive = score below 0.9); conditions: primary human bronchial epithelial cells; actives raise or lower the signal
How it was run: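 Measured in human lung primary bronchial epithelial cells: IL-1a by ELISA at 24 h after dosing, with bidirectional fitting against DMSO.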

[9] = read-out: Monocyte Chemoattractant Protein-1 (MCP1), CCL2 (gene 6347); experiment: BSK_4H_MCP1: BioMAP Diversity Plus: 4H Assay for Monocyte Chemoattractant Protein-1 (MCP1) Biomarker Activity (AID 2283018; active = hit-call score of the fitted dose curve at least 0.9, where 1 is the maximum; inactive = score below 0.9); conditions: primary human endothelial cells (HUVEC); actives raise or lower the signal
How it was run: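 Primary human umbilical vein endothelium is exposed to chemical for 24 h before MCP-1 is assayed by ELISA. Concentration-response fitted bidirectionally relative to DMSO.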

[10] = read-out: Interleukin-8 (IL8), CXCL8 (gene 3576); experiment: BSK_3C_IL8: BioMAP Diversity Plus: 3C Assay for Interleukin-8 (IL8) Biomarker Activity (AID 2283020; active = hit-call score of the fitted dose curve at least 0.9, where 1 is the maximum; inactive = score below 0.9); conditions: primary human endothelial cells (HUVEC); actives raise or lower the signal
How it was run: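 Using DMSO-treated wells as the baseline, bidirectional curve fitting was applied to ELISA-measured IL-8 from human umbilical vein endothelial cultures sampled 24 h after compound addition.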

[11] = target: human Retinoic Acid Receptor gamma (RARg), RARG (gene 5916) (UniProt P13631); experiment: ATG_RARg_TRANS: Attagene TRANS-FACTORIAL HepG2 Assay for human Retinoic Acid Receptor gamma (RARg) (AID 2283009)
How it was run: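 Gain-of-signal relative to DMSO is reported from fluorescent capillary electrophoresis of RT-PCR reporter products. These came from HepG2 cells expressing transfected RARg-GAL4 chimeras with UAS reporters, harvested 24 h after dosing.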

[12] = read-out: Monocyte Chemoattractant Protein-1 (MCP1), CCL2 (gene 6347); experiment: BSK_3C_MCP1: BioMAP Diversity Plus: 3C Assay for Monocyte Chemoattractant Protein-1 (MCP1) Biomarker Activity (AID 2283017; active = hit-call score of the fitted dose curve at least 0.9, where 1 is the maximum; inactive = score below 0.9); conditions: primary human endothelial cells (HUVEC); actives raise or lower the signal
How it was run: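 Primary human umbilical vein endothelial cells (3C system) were exposed to test chemical for 24 h, after which MCP-1 was quantified by ELISA. Activity was fitted bidirectionally against DMSO as negative control and baseline.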

[13] = read-out: Human Leukocyte Antigen - DR isotype (HLADR), HLA-DRA (gene 3122); experiment: BSK_3C_HLADR: BioMAP Diversity Plus: 3C Assay for Human Leukocyte Antigen - DR isotype (HLADR) Biomarker Activity (AID 2283019; active = hit-call score of the fitted dose curve at least 0.9, where 1 is the maximum; inactive = score below 0.9); conditions: primary human endothelial cells (HUVEC); actives raise or lower the signal
How it was run: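 Primary human umbilical vein endothelial cells (3C system) were dosed with compound and cell-surface HLA-DR was quantified by ELISA at 24 h. Activity was fitted bidirectionally against DMSO as negative control and baseline.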

[14] = target: Retinoic acid receptor alpha (Homo sapiens) (UniProt P10276); experiment: ATG_RARa_TRANS: Attagene TRANS-FACTORIAL HepG2 Assay for human Retinoic Acid Receptor alpha (RARa) (AID 2283005)
How it was run: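 HepG2 transiently transfected with multiplex GAL4-UAS reporter units including a human RARa–GAL4 chimera; 24 h compound exposure. Reporter mRNA quantified by RT-PCR, 6-FAM labeling and capillary electrophoresis; gain of signal versus DMSO.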

[15] = target: human Retinoid X Receptor beta (RXRb), RXRB (gene 6257) (UniProt P28702); experiment: ATG_RXRb_TRANS: Attagene TRANS-FACTORIAL HepG2 Assay for human Retinoid X Receptor beta (RXRb) (AID 2283013)
How it was run: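 After a 24 h incubation with test chemical, transfected HepG2 cells carrying NR-Gal4 fusions and GAL4-UAS reporter transcription units yield RNA whose reporter cDNA is FAM-labelled, HpaI-cut and sized by capillary electrophoresis; increases over DMSO are scored.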

[16] = target: human Retinoic Acid Receptor beta (RARb), RARB (gene 5915) (UniProt P10826); experiment: ATG_RARb_TRANS: Attagene TRANS-FACTORIAL HepG2 Assay for human Retinoic Acid Receptor beta (AID 2283004)
How it was run: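 HepG2 cells transiently transfected with multiplexed GAL4-UAS reporter units expressing chimeric NR–Gal4 fusions; 24 h compound exposure. Reporter mRNA quantified by RT-PCR, 6-FAM labelling, HpaI digestion and capillary electrophoresis; gain-of-signal fitted against DMSO baseline.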

[17] = target: human RAR-related Orphan Receptor beta (RORb), RORB (gene 6096) (UniProt Q92753); experiment: ATG_RORb_TRANS: Attagene TRANS-FACTORIAL HepG2 Assay for human RAR-related Orphan Receptor beta (RORb) (AID 2283010)
How it was run: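 Multiplexed transcription-factor reporter assay: HepG2 cells transiently carrying NR-Gal4/GAL4-UAS constructs, 24 h treatment, mRNA quantified by RT-PCR plus capillary electrophoresis fluorescence; activity scored as induction over DMSO.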

[18] = target: human RAR-related Orphan Receptor gamma (RORg), RORC (gene 6097) (UniProt P51449); experiment: ATG_RORg_TRANS: Attagene TRANS-FACTORIAL HepG2 Assay for human RAR-related Orphan Receptor gamma (RORg) (AID 2283011);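 also: potency for induction of reporter transcripts above DMSO so activators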
How it was run: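 Readout: reporter transcript induction (RT-PCR, fluorescent primer extension, capillary electrophoresis) after 24 h compound exposure of transiently transfected HepG2 cells carrying a RORg-Gal4 chimera and GAL4-UAS reporters; DMSO served as baseline, with increasing signal fitted.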

Measured: AC50

Chain of Peroxisome proliferator-activated receptor gamma (Homo sapiens) (P37231 whole entry, looked up, the tested form may be a part): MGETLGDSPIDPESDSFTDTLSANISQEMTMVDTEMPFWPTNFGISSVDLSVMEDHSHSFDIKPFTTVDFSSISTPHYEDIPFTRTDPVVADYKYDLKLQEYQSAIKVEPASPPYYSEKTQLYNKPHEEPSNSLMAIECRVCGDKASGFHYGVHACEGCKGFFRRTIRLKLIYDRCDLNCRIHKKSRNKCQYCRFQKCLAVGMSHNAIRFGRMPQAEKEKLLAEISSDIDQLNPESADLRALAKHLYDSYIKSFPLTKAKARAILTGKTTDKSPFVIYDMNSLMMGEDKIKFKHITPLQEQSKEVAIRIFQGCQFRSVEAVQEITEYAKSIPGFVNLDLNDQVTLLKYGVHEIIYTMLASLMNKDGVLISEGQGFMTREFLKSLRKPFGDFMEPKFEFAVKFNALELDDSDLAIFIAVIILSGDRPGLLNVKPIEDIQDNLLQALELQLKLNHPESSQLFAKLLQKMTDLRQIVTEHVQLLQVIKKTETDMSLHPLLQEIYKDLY
Chain of human Thyroid Receptor alpha (THRa1), THRA (gene 7067) (P10827 whole entry, looked up, the tested form may be a part): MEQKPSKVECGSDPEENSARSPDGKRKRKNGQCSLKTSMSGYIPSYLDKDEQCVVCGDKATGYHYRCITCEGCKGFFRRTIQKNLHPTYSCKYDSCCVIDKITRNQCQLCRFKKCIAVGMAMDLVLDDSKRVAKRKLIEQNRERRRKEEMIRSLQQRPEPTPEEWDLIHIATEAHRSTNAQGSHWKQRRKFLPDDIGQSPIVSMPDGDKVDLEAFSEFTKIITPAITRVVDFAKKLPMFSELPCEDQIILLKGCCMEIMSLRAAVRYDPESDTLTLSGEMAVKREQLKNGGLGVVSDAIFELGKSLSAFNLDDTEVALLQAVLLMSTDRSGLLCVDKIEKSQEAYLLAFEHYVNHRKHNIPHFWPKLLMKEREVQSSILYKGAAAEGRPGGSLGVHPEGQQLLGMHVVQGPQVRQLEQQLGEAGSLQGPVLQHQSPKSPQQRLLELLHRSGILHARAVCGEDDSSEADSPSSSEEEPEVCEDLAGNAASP
Chain of human Retinoid X Receptor beta (RXRb), RXRB (gene 6257) (P28702 whole entry, looked up, the tested form may be a part): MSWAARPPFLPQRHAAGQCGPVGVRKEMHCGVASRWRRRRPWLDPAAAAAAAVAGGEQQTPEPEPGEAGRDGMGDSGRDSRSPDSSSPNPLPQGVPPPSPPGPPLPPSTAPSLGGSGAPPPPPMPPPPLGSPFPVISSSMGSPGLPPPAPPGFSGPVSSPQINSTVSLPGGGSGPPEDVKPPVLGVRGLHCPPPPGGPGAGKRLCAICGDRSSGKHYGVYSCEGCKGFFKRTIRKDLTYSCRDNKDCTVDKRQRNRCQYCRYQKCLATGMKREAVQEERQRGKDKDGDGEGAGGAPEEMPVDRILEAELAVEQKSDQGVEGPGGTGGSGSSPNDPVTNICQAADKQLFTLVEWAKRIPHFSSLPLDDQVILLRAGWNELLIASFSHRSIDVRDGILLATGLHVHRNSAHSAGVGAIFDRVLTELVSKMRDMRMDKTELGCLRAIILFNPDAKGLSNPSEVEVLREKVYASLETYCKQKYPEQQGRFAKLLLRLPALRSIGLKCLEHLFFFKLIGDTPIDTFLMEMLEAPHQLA
Chain of human Retinoic Acid Receptor gamma (RARg), RARG (gene 5916) (P13631 whole entry, looked up, the tested form may be a part): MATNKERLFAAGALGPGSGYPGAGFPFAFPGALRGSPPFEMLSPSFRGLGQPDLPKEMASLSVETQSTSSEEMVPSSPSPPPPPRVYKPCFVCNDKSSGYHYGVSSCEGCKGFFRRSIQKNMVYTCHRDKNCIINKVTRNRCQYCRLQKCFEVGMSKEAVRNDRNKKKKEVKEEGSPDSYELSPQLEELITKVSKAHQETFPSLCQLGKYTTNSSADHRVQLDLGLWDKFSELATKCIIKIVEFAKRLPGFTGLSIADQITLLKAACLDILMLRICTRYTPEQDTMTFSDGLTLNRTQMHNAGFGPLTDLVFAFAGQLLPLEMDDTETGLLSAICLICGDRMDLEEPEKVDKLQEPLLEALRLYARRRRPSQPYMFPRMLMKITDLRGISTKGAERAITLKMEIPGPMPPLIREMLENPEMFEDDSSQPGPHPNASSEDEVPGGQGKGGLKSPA
Chain of E-selectin (Homo sapiens) (P16581 whole entry, looked up): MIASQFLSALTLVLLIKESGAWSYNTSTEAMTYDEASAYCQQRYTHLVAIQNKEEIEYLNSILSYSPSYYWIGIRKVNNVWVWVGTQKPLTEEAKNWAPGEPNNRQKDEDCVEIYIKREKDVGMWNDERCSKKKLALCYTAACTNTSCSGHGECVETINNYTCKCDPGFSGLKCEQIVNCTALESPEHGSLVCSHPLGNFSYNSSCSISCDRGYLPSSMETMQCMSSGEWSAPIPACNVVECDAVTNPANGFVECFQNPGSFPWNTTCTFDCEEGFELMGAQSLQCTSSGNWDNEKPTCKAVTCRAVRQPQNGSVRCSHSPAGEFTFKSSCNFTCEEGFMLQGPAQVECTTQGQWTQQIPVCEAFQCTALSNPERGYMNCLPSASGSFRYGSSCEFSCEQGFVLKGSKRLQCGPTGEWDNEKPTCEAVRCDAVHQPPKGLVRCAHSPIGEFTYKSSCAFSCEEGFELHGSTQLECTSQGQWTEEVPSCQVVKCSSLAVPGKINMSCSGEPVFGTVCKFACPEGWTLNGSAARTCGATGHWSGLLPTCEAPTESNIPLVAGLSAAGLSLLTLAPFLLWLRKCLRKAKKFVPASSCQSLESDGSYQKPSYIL
Chain of Retinoic acid receptor RXR-alpha (Homo sapiens) (P19793 whole entry, looked up, the tested form may be a part): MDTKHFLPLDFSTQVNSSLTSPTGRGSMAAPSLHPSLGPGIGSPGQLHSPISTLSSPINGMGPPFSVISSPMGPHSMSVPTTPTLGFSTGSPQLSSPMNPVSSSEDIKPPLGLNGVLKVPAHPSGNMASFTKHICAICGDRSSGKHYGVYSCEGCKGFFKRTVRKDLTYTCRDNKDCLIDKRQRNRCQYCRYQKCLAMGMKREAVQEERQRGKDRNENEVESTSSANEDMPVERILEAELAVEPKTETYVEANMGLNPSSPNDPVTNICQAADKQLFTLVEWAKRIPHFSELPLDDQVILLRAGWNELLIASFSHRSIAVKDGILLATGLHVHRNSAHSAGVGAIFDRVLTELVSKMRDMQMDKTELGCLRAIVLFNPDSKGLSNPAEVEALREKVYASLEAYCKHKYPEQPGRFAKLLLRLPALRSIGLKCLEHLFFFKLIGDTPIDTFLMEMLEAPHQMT
Chain of Nuclear receptor subfamily 1 group I member 2 (Homo sapiens) (O75469 whole entry, looked up, the tested form may be a part): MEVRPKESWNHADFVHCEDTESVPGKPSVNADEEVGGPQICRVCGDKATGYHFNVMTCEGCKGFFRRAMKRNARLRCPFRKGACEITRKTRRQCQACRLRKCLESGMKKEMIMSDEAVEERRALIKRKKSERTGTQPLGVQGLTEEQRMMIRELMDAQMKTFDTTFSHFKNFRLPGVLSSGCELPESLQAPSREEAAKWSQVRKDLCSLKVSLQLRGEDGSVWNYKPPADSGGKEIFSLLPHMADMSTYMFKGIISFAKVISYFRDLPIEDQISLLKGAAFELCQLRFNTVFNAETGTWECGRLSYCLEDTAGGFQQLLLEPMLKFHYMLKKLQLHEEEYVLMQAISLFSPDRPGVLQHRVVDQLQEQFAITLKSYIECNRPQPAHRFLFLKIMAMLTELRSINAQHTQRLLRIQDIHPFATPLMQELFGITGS
Chain of Retinoic acid receptor alpha (Homo sapiens) (P10276 whole entry, looked up, the tested form may be a part): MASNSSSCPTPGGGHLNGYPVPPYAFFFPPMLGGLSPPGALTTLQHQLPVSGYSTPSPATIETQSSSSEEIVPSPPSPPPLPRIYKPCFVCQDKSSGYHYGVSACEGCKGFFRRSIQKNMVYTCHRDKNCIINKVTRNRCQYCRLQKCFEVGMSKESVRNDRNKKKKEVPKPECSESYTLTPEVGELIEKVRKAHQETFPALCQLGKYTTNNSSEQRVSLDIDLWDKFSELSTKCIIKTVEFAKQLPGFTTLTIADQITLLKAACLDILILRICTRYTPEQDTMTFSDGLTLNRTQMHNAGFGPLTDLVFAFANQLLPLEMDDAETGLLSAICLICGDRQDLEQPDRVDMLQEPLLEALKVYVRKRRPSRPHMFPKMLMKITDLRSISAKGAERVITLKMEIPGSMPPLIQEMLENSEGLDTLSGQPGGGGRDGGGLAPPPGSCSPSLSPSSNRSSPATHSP
Chain of human RAR-related Orphan Receptor beta (RORb), RORB (gene 6096) (Q92753 whole entry, looked up, the tested form may be a part): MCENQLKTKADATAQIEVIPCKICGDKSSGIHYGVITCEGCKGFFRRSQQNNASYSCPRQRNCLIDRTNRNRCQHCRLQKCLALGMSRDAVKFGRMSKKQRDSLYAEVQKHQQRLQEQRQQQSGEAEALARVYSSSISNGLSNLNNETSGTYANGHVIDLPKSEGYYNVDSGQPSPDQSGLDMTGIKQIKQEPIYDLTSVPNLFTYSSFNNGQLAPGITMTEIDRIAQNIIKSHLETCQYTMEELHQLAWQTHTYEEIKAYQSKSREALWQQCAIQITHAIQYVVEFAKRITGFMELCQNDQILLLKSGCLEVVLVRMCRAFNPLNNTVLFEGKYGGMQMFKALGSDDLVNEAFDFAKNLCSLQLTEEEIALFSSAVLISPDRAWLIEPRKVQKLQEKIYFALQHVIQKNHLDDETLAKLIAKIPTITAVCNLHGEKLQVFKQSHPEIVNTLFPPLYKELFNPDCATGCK
Chain of human Retinoic Acid Receptor beta (RARb), RARB (gene 5915) (P10826 whole entry, looked up, the tested form may be a part): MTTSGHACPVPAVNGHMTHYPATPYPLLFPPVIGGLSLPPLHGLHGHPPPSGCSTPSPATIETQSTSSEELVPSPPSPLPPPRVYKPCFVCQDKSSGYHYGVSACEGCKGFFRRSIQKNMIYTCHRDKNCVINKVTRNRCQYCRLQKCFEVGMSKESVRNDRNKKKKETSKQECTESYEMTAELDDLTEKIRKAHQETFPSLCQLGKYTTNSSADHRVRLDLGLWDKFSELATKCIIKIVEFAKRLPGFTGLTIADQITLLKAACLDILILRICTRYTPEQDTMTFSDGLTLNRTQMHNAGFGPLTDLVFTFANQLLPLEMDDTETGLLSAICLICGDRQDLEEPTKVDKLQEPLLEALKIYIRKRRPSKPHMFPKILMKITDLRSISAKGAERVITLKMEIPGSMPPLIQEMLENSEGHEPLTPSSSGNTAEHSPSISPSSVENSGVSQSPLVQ

C(=NC1CCCCC1)=NC1CCCCC1
active: [1] 29.6 µM | [2] 28.6 µM | [7] 20 µM | [8] 20 µM | [9] 3.82 µM | [10] 20 µM
inactive: [3] | [4] | [5] | [6]

Cn1sc(Cl)cc1=O
inactive: [1] | [3] | [11] | [5] | [7] | [8] | [12] | [9] | [10]
active: [2] 13.7 µM | [13] 29.9 µM

ClC1=C(Cl)[C@]2(Cl)[C@@H]3[C@@H](Cl)[C@@H](Cl)C[C@@H]3[C@@]1(Cl)C2(Cl)Cl
inactive: [14] | [3] | [15]

CC(=O)C=C(C)C
inactive: [16] | [4] | [11] | [17] | [5] | [15]

C1CCC(NC2CCCCC2)CC1
inactive: [16] | [14] | [3] | [11] | [5] | [15] | [6]

O=C(CCl)CCl
inactive: [3] | [17] | [5] | [15] | [6]
active: [18] 60.1 µM

CCOP(=S)(OCC)SCCS(=O)(=O)CC
active: [4] 7.88 µM
not listed: [11] | [13] | [14] | [15] | [16] | [17] | [18]
inactive: all other assays above

CCOC(=O)CP(=O)(OCC)OCC
inactive: [3] | [5] | [6]
